In the library only some 3% were active in any assay of this set; here they are far more common.
CHT inh = human CHT choline transport inhibition; AID 488975; B-score at 10 µM; 310,000 compounds, 0.86% hits; CHT-expressing cells, membrane potential dye, choline response; stronger effect = lower value; Q9GZV3;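 active = B-score over 3 SD under the library average, and starting fluorescence ratio not unusually high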;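 note: choline stimulus applied at its EC90 after an EC20 pre-addition; B-score computed on integrated fluorescence ratio after choline addition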
Target sequence (Q9GZV3 whole entry, looked up): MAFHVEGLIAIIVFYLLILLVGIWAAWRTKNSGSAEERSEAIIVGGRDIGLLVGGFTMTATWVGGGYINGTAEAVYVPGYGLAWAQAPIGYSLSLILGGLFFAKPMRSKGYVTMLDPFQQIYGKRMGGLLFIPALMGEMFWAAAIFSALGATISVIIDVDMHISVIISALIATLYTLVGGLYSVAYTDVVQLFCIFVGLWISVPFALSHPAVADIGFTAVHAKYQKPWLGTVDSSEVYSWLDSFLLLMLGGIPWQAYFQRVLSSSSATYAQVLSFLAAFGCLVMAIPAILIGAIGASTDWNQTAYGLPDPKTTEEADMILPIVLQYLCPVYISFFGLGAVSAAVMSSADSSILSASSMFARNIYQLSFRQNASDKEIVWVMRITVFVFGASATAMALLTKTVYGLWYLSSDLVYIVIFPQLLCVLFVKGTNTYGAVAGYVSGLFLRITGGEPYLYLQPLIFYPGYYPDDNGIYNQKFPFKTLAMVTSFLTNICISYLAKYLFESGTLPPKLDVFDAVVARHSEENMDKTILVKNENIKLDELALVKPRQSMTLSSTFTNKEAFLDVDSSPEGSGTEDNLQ
Bfl-1 A1 inh = inhibitors of the anti-apoptotic protein A1, read as caspase activation | MEF A1-2A-BIM cells, Caspase-Glo 3/7 luminescence, 3 h; percent of clofoctol response, vehicle zero | 330,000 compounds, 0.066% hits | AID 2462 | caspase activation, % (test concentration not listed);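 active = over half of replicate activation scores above 10%, or exactly half above 10 with the replicate mean above 10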
NALP1 yeast inh = inhibitors of NALP1 inflammasome in yeast; S. cerevisiae NALP1/ASC/caspase-1 growth, X-gal OD620, 72 h; inhibition, % at 10 µM; 280,000 compounds, 0.61% hits; AID 2071; in the data active = inhibition mostly above about 24%, no sharp cut-off; inactive = mostly below about 32%
NALP3 yeast inh = inhibitors of NALP3 inflammasome in yeast | Yeast reconstituted NLRP3/ASC/caspase-1, beta-gal luminescence, 24 h | inhibition, % at 10 µM | 330,000 compounds, 0.39% hits;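 active = inhibition of 50% or more; inactive = inhibition below 50%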;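 note: plate controls were induced DMSO wells for no effect and uninduced yeast grown without galactose for full effect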
SUMO Mot1 rescue = blocks SUMOylation pathway, rescuing yeast Mot1-301 growth. S. cerevisiae Mot1-301 growth rescue, ATP luminescence, 38.5C; percent above DMSO median, 100 means doubled. growth rescue, % at 18.8 µM. 320,000 compounds, 1% hits;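 active = every valid replicate shows activation above 250% relative to neutral control wells; inactive = the rest, any valid replicate at or below 250%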;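 note: OY570 slx delta 5 strain wells were the positive control but not used for scaling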
CHT allo act = human CHT allosteric activation; 310,000 compounds, 0.49% hits; B-score at 10 µM; CHT-expressing cells, membrane potential dye, choline EC20; stronger effect = higher value; LV-AA mutant CHT in HEK293 cells; Q9GZV3;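 active = initial fluorescence not abnormally high and integrated response B-score, plate-corrected, over 3 SD above library mean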
CHT block conf = human CHT inhibition, confirmatory screen | shares compounds with CHT inh | CHT-expressing cells, choline membrane potential dye; LV-to-AA substituted CHT, HEK293 cells | CHT activity remaining % of control (stronger effect = lower value), % at 10 µM | 2,400 compounds, 70% hits | AID 493221;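 active = choline transporter activity left, mean of duplicates at 10 µM, below buffer-only control mean minus 3 SD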;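 note: depolarization triggered by choline at its EC90 following an EC20 pre-addition; 0% = hemicholinium-3 full block and 100% = buffer-only control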
HEK293 CHT ctr = CHT inhibitor counter-screen hit in parental HEK293 cells. shares compounds with CHT inh. membrane potential dye, choline response; active = decrease or increase beyond buffer ±3SD. membrane potential ratio readout (active if shifted either direction beyond buffer ±3SD; no single direction) at 10 µM. 2,400 compounds, 4% hits. AID 493222;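 note: parental cells lack the transporter so any hit is non-specific; ratio is peak minus trough fluorescence over baseline after EC90 choline challenge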
Starred values were filed as active, the others as inactive; i = inactive; ? = inconclusive; · = no result given.

SMILES | CHT inh | Bfl-1 A1 inh | NALP1 yeast inh | NALP3 yeast inh | SUMO Mot1 rescue | CHT allo act | CHT block conf | HEK293 CHT ctr
COc1ccc(OC)c(C2=Nn3c(nnc3C3CCCCC3)SC2)c1 | i | 0 | 10 | 12 | 4 | i | · | ·
Cc1noc(NS(=O)(=O)c2ccc(NC(=O)CCCOc3ccc(Cl)cc3Cl)cc2)c1C | i | -1 | 18 | -10 | -13 | i | · | ·
COc1ccc(C(=O)Nc2nc(CC(=O)NCCc3ccccc3)cs2)cc1 | -5.1* | 0 | · | 13 | -12 | i | i | i
Cc1ccc(C)c(CN2CCCN(Cc3cc(C)ccc3C)S2(=O)=O)c1 | i | 1 | 11 | 16 | 15 | i | · | ·
CC(=O)c1ccc(NC(=O)CSc2ccc(-c3ccc(-n4cccn4)cc3)nn2)cc1 | i | -1 | · | 8 | -16 | i | · | ·
CN(C(=O)CN1CCN(c2cnn(-c3ccccc3)c(=O)c2Cl)CC1)C1CCS(=O)(=O)C1 (configuration not stated) | · | 0 | · | -5 | -5 | · | · | ·
O=C(NCCc1ccccc1)c1ccc(NS(=O)(=O)c2ccc3[nH]c(=O)[nH]c3c2)cc1 | i | 0 | · | 3 | -16 | i | · | ·
CC1CCC(NC(=O)c2nn(C)c3c2CSc2ccccc2-3)CC1 (configuration not stated) | i | 0 | -5 | 18 | -9 | i | · | ·
O=C(CSc1nnc(-c2ccc(O)cc2)n1Cc1ccco1)N1CCc2ccccc2C1 | -5.8* | 0 | 11 | 3 | 7 | i | i | i
O=C(CCn1c(=O)oc2cc(Cl)ccc21)Nc1ccc(N2CCOCC2)cc1 | i | 0 | 7 | 1 | 1 | i | · | ·
O=C(N/N=C/c1cn[nH]c1-c1ccc(Cl)cc1)c1ccc([N+](=O)[O-])cc1 | -5.1* | 1 | 1 | 16 | -10 | i | 60%* | i
O=C(NC(=S)N1CCN(c2ccccn2)CC1)c1ccccc1 | -8.2* | 1 | 13 | 14 | 7 | i | i | i
O=S(Cc1ccccc1)CC(O)(c1ccc(Cl)cc1)c1ccc(Cl)cc1 (configuration not stated) | i | 1 | 6 | 32 | · | i | · | ·
CCN(CC)CCCCCCCCOC(=O)c1cc(OC)c(OC)c(OC)c1 | -5.4* | 0 | · | 20 | 29 | i | 20%* | i
CCOCCCNS(=O)(=O)c1ccc(NC(=O)c2ccc([N+](=O)[O-])cc2Cl)cc1 | -10* | 1 | 25 | 10 | 5 | i | -5.7%* | i
CC(C)c1ccc(/C=C/c2ccc(=O)n(C)n2)cc1 | -6.9* | 0 | -6 | 39 | 6 | i | i | i
O=C(Nc1cc(C(F)(F)F)ccc1-n1cncn1)c1ccc([N+](=O)[O-])o1 | -6.1* | -1 | · | 13 | -9 | i | 33%* | i
CS(=O)(=O)Nc1ccc(-c2cc(/C=C3\SC(N)=NC3=O)c[nH]c2=O)cc1 | i | 0 | 19 | 4 | -9 | i | · | ·
CCN1CCN(CCNC(=O)c2ccc3nc(-c4cccc(C)c4)c(-c4cccc(C)c4)nc3c2)CC1 | -8.7* | 1 | 14 | 1 | 31 | i | 36%* | i
Cc1ccc(S(=O)(=O)Nc2cc(C(=O)NCCN3CCCC3)ccc2N2CCCCC2)cc1 | -8.6* | -1 | -14 | 20 | · | i | 23%* | 3.8*
CCCCNC(=O)Nc1c(C(=O)OC)[nH]c2ccc(C)cc12 | -6.9* | 0 | -39 | 4 | 6 | i | i | i
CCn1cc(C(=O)NCCCN2CCCC(C)C2)c(=O)c2cc(S(=O)(=O)N3CCc4ccccc4C3)ccc21 (configuration not stated) | -16* | 0 | 11 | 13 | -1 | i | 20%* | 3.6*
O=C(O)CC1=C(Nc2ccccc2)C(=O)N(c2ccccc2)C1c1ccc(Br)cc1 (configuration not stated) | -5.9* | -1 | -5 | -1 | -11 | i | 25%* | i
Cc1ccc(-c2cc(C(=O)NCCCn3ccnc3)c3cc(Br)ccc3n2)o1 | -9.2* | 0 | 9 | 3 | 9 | i | 24%* | i
COc1ccc(/C=C/C(=O)Oc2cc(O)cc(O)c2)cc1 | -6.6* | 0 | 6 | 14 | 263 | i | i | i
SMILES | CHT inh | Bfl-1 A1 inh | NALP1 yeast inh | NALP3 yeast inh | SUMO Mot1 rescue | CHT allo act | CHT block conf | HEK293 CHT ctr
COc1ccccc1C(=O)Nc1nnc(S(=O)(=O)N2CCCCC2)s1 | i | -1 | 12 | 18 | -17 | i | · | ·
CC(C)(C)c1ccc(C(=O)Nc2ccc(O)c3c(=O)cc(-c4cccc(Cl)c4)oc23)cc1 | i | ? | 12 | 4 | -5 | i | · | ·
COc1ccc(NC(=O)c2ccc(S(=O)(=O)N3CCCCC3)cc2)cc1OC | · | 0 | · | 16 | -6 | · | · | ·
CCCc1cc(C(=O)NNC(=S)NC(C)c2ccccc2)cs1 (configuration not stated) | -6.2* | 0 | -30 | 1 | 0 | i | 18%* | i
CCOCCCn1c(SCC(=O)Nc2cccc(S(=O)(=O)NC3=NCCCCC3)c2)nc2ccccc2c1=O | -6.4* | 1 | 11 | -10 | 85 | i | i | i
COc1ccc([C@@H]2CC=C(C(=O)O)[C@H](c3ccc(C)cc3)N2S(=O)(=O)c2ccccc2C)cc1 | · | · | · | 13 | · | · | · | ·
O=C(COC(=O)c1cc([N+](=O)[O-])ccc1N1CCOCC1)NCCc1ccccc1 | i | 0 | 4 | 17 | 5 | i | · | ·
CC(/C=C1\SC(=S)N(NC(=O)c2ccncc2)C1=O)=C\c1ccccc1 | -6.5* | 0 | 35 | 10 | -3 | i | 15%* | i
CN1CCC(N2CCN(c3cccc(C(F)(F)F)c3)CC2)CC1 | i | 1 | 8 | 11 | -7 | i | · | ·
Cc1cccc(N(C(=O)CNC(=O)c2cccs2)C(C(=O)NC2CCCC2)c2ccncc2)c1 (configuration not stated) | i | -1 | -7 | 20 | -14 | i | · | ·
O=C(OCc1ccc([N+](=O)[O-])cc1)c1cnc(Cl)c(Cl)c1 | i | 0 | 6 | 10 | 5 | i | · | ·
CCC(=O)Nc1nnc(CCc2ccccc2)s1 | i | 0 | 26 | 23 | 112 | i | · | ·
CCOc1ccc(C(=O)NCc2ccco2)cc1 | i | 0 | 11 | 8 | -6 | i | · | ·
CC(C)N(C)CCOC(=O)C1COc2ccccc2O1 (configuration not stated) | -6* | -1 | -7 | 8 | -5 | i | 7.5%* | i

From PubChem BioAssay
